Laboratory results published in PubChem BioAssay.
Calls of active or inactive are those of the source. Unless noted, no rule for the calls is given here.

System: not listed separately
Experiment: HepG2 cytotoxicity, primary screen, cytotoxicity control for P. falciparum antimalarial project, cell-based, ATP luminescence (AID 2303;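 active = inhibition above 50%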;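 also: 0% = DMSO wells and 100% = digitonin-killed cells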)
Settings: HepG2 viability, 24-48 h, at 10 µM, hits give high values

SMILES | inhibition
CC(=O)N[C@H](C(=O)Nc1ccc(-c2ccc(-c3nc4ccc(C(F)(F)F)cc4[nH]3)cc2)cc1)C(C)C | 24% (inactive)
O=C(Cc1ccc(NC(=O)c2ccc(O)c(-c3ccc(Cl)c(Cl)c3)c2)cc1)NCCN1CCOCC1 | 10% (inactive)
O=C(NCCCCN1CCC(c2ccc3c(c2O)CCCC3)CC1)c1ccc(-c2ccc(Cl)cc2)cc1 | 97% (active)
O=C(Nc1ccc(-c2cccc(-c3nc4ccccc4[nH]3)c2)cc1)N[C@@H]1C[C@H]1c1ccccc1 | 63% (active)
CCN(CC)CCCC(C)Nc1c2ccccc2nc2c1ccc1ccccc12 (centres undefined) | 18% (inactive)
NC1CCN(Cc2ccc(-c3ccc(-c4nc5ccc(F)cc5[nH]4)s3)cc2)C1 (centres undefined) | 32% (inactive)
Fc1cccc(C=NNc2ccnc3cc(Cl)ccc23)c1 | 6% (inactive)
Nc1cc(-c2ccc3c(N)nccc3c2)ccc1Cl | 1% (inactive)
O=[N+]([O-])c1ccc(Oc2ccccc2CNCC2CCN(CC3CCCCC3)CC2)cc1 | 40% (inactive)
CCN(CCCN1CCCCC1)c1cc(C)nc(Nc2ccc(C)c(C)c2)n1 | 30% (inactive)
CC(C)(C)c1ccc(CN2CCC(CNC(=O)c3cc(-c4ccccc4)nc4ccccc34)CC2)cc1 | 33% (inactive)
CCCCCCCCNCC(O)c1cc(-c2ccc(Cl)cc2)nc2cc(C)ccc12 (centres undefined) | 0% (inactive)

Target: L-lactate dehydrogenase (Plasmodium falciparum (isolate CDC / Honduras)) (UniProt Q27743)
Experiment: PfLDH activity inhibition – cell lysate, 3D7 strain, counter-screen for P. falciparum growth inhibition project (AID 2304);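 also: 0% = vehicle and 100% = reference inhibitor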
Settings: P. falciparum 3D7 crude extract, LDH APAD/NBT absorbance; at 2 µM; hits give high values

Sequence of L-lactate dehydrogenase (Plasmodium falciparum (isolate CDC / Honduras)) (Q27743 whole entry, looked up): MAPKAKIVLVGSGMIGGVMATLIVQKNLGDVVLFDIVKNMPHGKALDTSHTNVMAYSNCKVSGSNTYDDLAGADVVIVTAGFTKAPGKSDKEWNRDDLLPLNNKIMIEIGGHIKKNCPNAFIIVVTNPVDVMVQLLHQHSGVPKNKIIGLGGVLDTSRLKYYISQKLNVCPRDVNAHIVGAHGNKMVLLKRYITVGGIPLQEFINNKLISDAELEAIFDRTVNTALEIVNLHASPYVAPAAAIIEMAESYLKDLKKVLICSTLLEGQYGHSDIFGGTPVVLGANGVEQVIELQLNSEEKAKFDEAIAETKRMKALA

SMILES | inhibition
CCN(CC)CCCNc1ncc2c(-c3ccc(NC(=O)Nc4cc(C(F)(F)F)ccc4F)cc3)nn(C)c2n1 | -3% (inactive)
CC(C)Cc1cn(-c2nc(C(=N)N)cs2)c2cc(Cl)ccc12 | -1% (inactive)
Oc1ccc2[nH]c(-c3cccs3)nc2c1CN1CCC(N2CCCC2)CC1 | -3% (inactive)
COc1ccc(N2CCN(c3nc(N)c4cc(OC)c(OC)cc4n3)CC2C)cc1 (centres undefined) | 0% (inactive)
Oc1c(Cl)cc(-c2ccccc2)cc1CNC1CCCCC1 | -5% (inactive)
O=C(Nc1ccc(F)cc1)N1CCCN(c2ccnc3cc(Cl)ccc23)CC1 | -1% (inactive)
Nc1cccc(CNCc2ccc(-c3cccc(-c4nc5ccccc5[nH]4)c3)cc2)c1 | 6% (inactive)
Cc1nc(Nc2ccc(F)cc2)nc(N2CCc3ccccc3C2C)c1CO (centres undefined) | -4% (inactive)
CNCCNC(=O)C1Cc2c([nH]c3c(C)cccc23)C(c2ccc(Cl)c(Cl)c2)N1 (centres undefined) | -5% (inactive)
CCCc1cc(NCc2ccncc2)nc(Nc2ccc(F)cc2)n1 | -7% (inactive)
CCCCCn1c(Sc2ccc(C#N)c([N+](=O)[O-])c2)nnc1-c1cc(OC)cc(OC)c1 | 1% (inactive)
COc1cc(OC)c(NC(=O)COc2ccc(C)cc2)cc1Cl | 3% (inactive)
c1ccc(-c2cc(NCCCCCCCCNc3cc(-c4ccccc4)nc4ccccc34)c3ccccc3n2)cc1 | 1% (inactive)
Cn1nccc1C(=O)NCCNCc1ccc(-c2cccc(-c3nc4ccc(F)cc4[nH]3)c2)cc1 | -7% (inactive)
COc1cc(C=NNc2nc(Nc3ccccc3)nc(Nc3ccccc3)n2)ccc1OCc1ccccc1[N+](=O)[O-] | 3% (inactive)
O=C(/C=C/c1ccc(Cl)c(Cl)c1)NCCCCCN1CCC(c2cn[nH]c2-c2ccccc2)CC1 | -2% (inactive)
CCOc1cc(C)ccc1C1CCN(CCCCNC(=O)c2ccc(-c3ccc(Cl)cn3)cc2)CC1 | -6% (inactive)
NC(=O)c1cccc(C(=O)Nc2ccc(-c3cccc(-c4nc5ccc(C(F)(F)F)cc5[nH]4)c3)cc2)c1 | -2% (inactive)
COc1ccccc1CCNC(=O)c1cnc(N2CCN(c3ccncc3)CC2)c(Cl)c1 | 4% (inactive)
Cc1ccc(-n2c(Sc3ncnc4sccc34)nnc2N2CCCC2)cc1 | -3% (inactive)
Cc1cc(N2CCCCC2)nc2ccc(NC(=O)c3cncc(Br)c3)cc12 | 0% (inactive)
Cn1nc(-c2cccc(CNCCc3cccs3)c2)c2cnc(NC3CCCC3)nc21 | -1% (inactive)
COc1ccc2nccc([C@@H](O)CN3CCC(NCc4ccc5cccc(O)c5n4)CC3)c2c1 | 1% (inactive)
CCCNCc1ccc(-c2ccc(CN(CCOC)C(=O)c3nn(-c4ccccc4)nc3C)cc2)nc1 | 3% (inactive)
CC(CN(C)C)C(=O)Nc1cccc(-c2ccc(-c3nc4ccc(C(F)(F)F)cc4[nH]3)cc2)c1 (centres undefined) | -2% (inactive)
Cc1ccc(C)c(Sc2ccc(NC(=O)CN3CCN(C(=O)c4ccco4)CC3)cc2)c1 | 1% (inactive)
C=CC[C@H](NC(=O)c1ccc(NS(=O)(=O)c2ccc3nc(N)[nH]c(=O)c3c2)cc1)C(=O)OCCCC | 1% (inactive)
